# Results from PubChem BioAssay AID463173 (ICCB-Longwood Screening Facility, Harvard Medical School, 2010).
# The campaign covered roughly 52,000 compounds. About 4,300 (8.3%) were called active. The full list was thinned out, with actives kept by preference. A number with no mark means an inactive call. No stated cut-off is given here; in the data, active means survival mostly below about 52% (no sharp cut-off); inactive means mostly above about 56%.
# Tested on: DeltatarO mutant
# Test: growth inhibition of S. aureus wild type versus tarO mutant, primary screen, teichoic acid synthesis inhibitors, RN4220, OD600 (AID 463173)
# Conditions: OD600, 18 h, stronger effect = lower value, screened at 18.75 µg/mL (by protocol)
row,Compound,survival
1,O=C1Nc2ccccc2Oc2cc(Oc3cccc(Cl)c3)ccc21,46%
2,CC(C)(C)C(=O)Nc1ccc2nc(SCCOc3ccccc3Cl)sc2c1,89%
3,Cc1cccc(-c2noc(-c3ccccc3OCC(=O)Nc3ccccc3[N+](=O)[O-])n2)c1,94%
4,Cc1ccc(NC(=O)NCCc2c(C)nn(C)c2C)c(Cl)c1,72%
5,Cc1ccc(Cl)cc1NC(=O)c1oc2ccc(S(=O)(=O)N3CCCCC3)cc2c1C,74%
6,Cc1ccc(NC(=O)CSc2nc(=O)n(CCCN(C)C)c3c2CCC3)cc1F,71%
7,COc1ccc(C2=Nn3c([n+](C)c4ccccc43)SC2)cc1,0% (active)
8,CCOc1ccccc1C(=O)N(C)c1ccccc1,92%
9,COc1ccc(CNC(=O)c2cc(=O)c3cc(C)ccc3o2)cc1,45% (active)
10,Cc1[nH]c2ccccc2c1C1(O)C(=O)N(Cc2ccccc2)c2ccc(Cl)cc21 (stereo not given),24% (active)
11,Cc1ccc2nc(-c3cccc(NC(=O)CSc4ccc(Cl)cc4)c3)oc2c1,56%
12,CCOc1ccccc1C(=O)Oc1c(Sc2ccccc2)c(C)nn1C(C)(C)C,91%
13,COc1ccc2oc(-c3cccc(NC(=O)c4sc5c([N+](=O)[O-])cccc5c4Cl)c3)nc2c1,77%
14,Cc1ccc(C(=O)Nc2cccc3cccnc23)cc1Cl,72%
15,COc1ccc(Cl)cc1NC(=O)CCS(=O)(=O)c1nc(-c2cccs2)cc(C(F)(F)F)n1,63%
16,Cc1cc(C)cc(Nc2cc(C(=O)NCCCN(Cc3ccccc3)C(C)C)c3ccccc3n2)c1,-4% (active)
17,Cc1ccc2[nH]c3c(=O)n(CC(=O)N(CCN(C)C)Cc4ccccc4)ncc3c2c1,97%
18,Cc1cccn2c(=O)c3cc(C(=O)NCC(C)C)sc3nc12,63% (active)
19,CCOc1ccc(NC(=O)C2CCN(C(=O)N3CC(C)Oc4ccc(Cl)cc43)CC2)cc1 (stereo not given),100%
20,CCN(c1ccccc1C)S(=O)(=O)c1ccc(N2CCCCS2(=O)=O)cc1,125%
21,O=S1(=O)c2ccccc2N(Cc2ccc(Cl)cc2)c2ccccc21,131%
22,CCN1C(=O)c2ccccc2S(=O)(=O)c2ccc(C(=O)NCc3ccc(F)cc3)cc21,59%
23,CCOc1ccc(CCNC(=O)c2cc3c(=O)n(C)c4ccccc4c3s2)cc1OCC,56%

row,Compound,survival
1,CCOCCc1nn2c(=O)cc(COC(=O)Cc3ccccc3)nc2s1,17% (active)
2,O=C(NCc1ccccc1Cl)c1ccc(Cn2c(SCc3ccccc3)nc3cccnc32)cc1,72%
3,Cc1cc(=O)n2c([nH]c3ccccc32)c1C(=O)O,61%
4,CCOc1cc(C2c3c(oc4cc(C)cc(C)c4c3=O)C(=O)N2CCO)ccc1O (stereo not given),68%
5,O=C(Nc1cccc2cccnc12)c1cccc2c(Br)cccc12,70%
6,COc1ccc(CCC(=O)N2CCc3c([nH]c4ccccc34)C2c2ccc(F)cc2)cc1 (stereo not given),83%
7,CCc1ccc(Nc2ncnc3sc4c(c23)CCCC4)cc1,72%
8,COc1ccc(/C=C\c2onc(C)c2S(=O)(=O)N2CCC(C(=O)Nc3cccc(OC)c3)CC2)cc1,97%
9,Cc1ccc(C)c(N2CCN(C(=O)Cn3cnc4onc(-c5ccc(F)cc5)c4c3=O)CC2)c1,83%
10,Cc1ccc(S(=O)(=O)c2nc(-c3ccccc3Cl)oc2N2CCCCCC2)cc1,25% (active)
11,CCOC(=O)c1c(C)[nH]c(CCC(=O)NCc2ccc(OC)c(OC)c2)c1C,81%
12,CC(C(=O)NCc1ccco1)N1CCN(C)CC1 (stereo not given),95%
13,CN(Cc1ccccc1)C(=O)c1cc2c(s1)-c1ccc(Cl)cc1SC2,86%
14,COc1cc(OC)cc(C(=O)Nc2ccc3oc(-c4cccc5c(Br)cccc45)nc3c2)c1,60%
15,CCCSc1nnc2[nH]c(=O)cc(C)n12,124%
16,Cc1cc(Nc2ccc(Cl)cc2)n2cnnc2n1,65%
17,COc1ccc(-c2cc(-c3ccccc3)nc(SCC(=O)CC(=O)OC(C)C)c2C#N)cc1,55%
18,Cc1ccc(-c2cn3ccc(C)cc3n2)cc1,22% (active)
19,O=C(CN(c1ccc2c(c1)OCCO2)S(=O)(=O)c1ccccc1)NC1CC1,75%
20,CCn1nc(-c2ccccc2)c(-c2ccccc2)c(C(=O)Nc2ccccc2C(N)=O)c1=O,77%
21,Fc1ccccc1Oc1ncnc2c1oc1ccccc12,37% (active)
22,CCCOc1cccc(C(=O)Nc2cc(-c3ccccc3)no2)c1,65%
